Screening results: PubChem BioAssay, National Center for Advancing Translational Sciences (NCATS)
In the library only some 8.9% were active in any assay of this set; here they are far more common.
12-hLO inh: inhibitors of human 12-lipoxygenase (ALOX12) | AID 1452 | Potency, µM (doses to about 57.1 µM), hits mostly inhibitors | actives 0.12% (n = 150,000) | P18054 | purified 12-hLO, xylenol orange hydroperoxide absorbance; also: nearly all actives have a fitted effect of over 55% in size
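Xylenol orange chromogenic assay: hydroperoxide from 12hLO oxidises Fe(II), giving red-shifted Fe(III)-XO absorbance. Conditions: 150 nM enzyme, 40 uM arachidonic acid, 25 mM Hepes pH 7.0, 0.01% Triton X-100, 30 min, room temperature.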
IMPase Li inh: cell-permeable IMPase inhibitors with lithium potentiation. actives 0.35% (n = 210,000). Potency, µM (series often up to 59.4 µM), usual class: inhibitors. CHO-M1 cells, IP1 TR-FRET (IP-One), carbachol + lithium;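 also: IP1 builds up when IMPase is blocked and the TR-FRET signal falls; nearly all actives have a fitted effect of over 50% in size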
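CHO-M1, 2000 cells/well, 16–30 h culture; cpd + low Li+, 30 min 37C; lysis with d2-IP1/Eu-anti-IP1 Ab, 10 min RT; TR-FRET 665/620 ratio and 620 channel; AC50 via Hill.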
IMPase cell inh: membrane-permeable compound that blocks inositol monophosphatase; CHO-M1 cells, IP1 accumulation, HTRF TR-FRET ratio; inhibition (IP1 accumulation), % at 46.1 µM; 120,000 tested, under 10 active; active = well fitted curve in the direction sought with a large enough effect in the signal ratio, not every such curve was filed as active; inconclusive = small, poorly fitted or top-dose-only effect, or a change in a side signal; inactive = no such curve, though single readings can be large or run the other way; the % refers to the signal ratio;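 also: cells stimulated with carbachol in lithium chloride buffer; higher means more IMPase inhibition seen as more IP1 and lower FRET ratio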
Target sequence (P97697 whole entry, looked up): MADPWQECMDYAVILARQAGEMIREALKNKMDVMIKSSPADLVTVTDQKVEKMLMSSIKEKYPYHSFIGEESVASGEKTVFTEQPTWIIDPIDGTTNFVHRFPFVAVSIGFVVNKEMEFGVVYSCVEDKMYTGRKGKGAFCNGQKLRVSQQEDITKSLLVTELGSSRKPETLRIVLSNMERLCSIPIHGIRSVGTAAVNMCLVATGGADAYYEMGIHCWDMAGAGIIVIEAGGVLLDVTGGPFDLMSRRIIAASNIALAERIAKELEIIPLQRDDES
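Measured: the HTRF emission ratio (665/620 nm) plus the 620 nm donor channel, each fitted to the Hill equation to give AC50. Cells were CHO-M1 given compounds up to 46 uM and a 30 min carbachol stimulation at 37C.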
HPGD block: HPGD (human) dehydrogenase inhibition; P15428; purified HPGD, NADH fluorescence kinetic, PGE2 substrate; Potency, µM, usual class: inhibitors; actives 4.3% (n = 150,000); AID 894; active = well fitted inhibition curve with a large enough effect, not every such curve was filed as active; inconclusive = small, poorly fitted or top-dose-only effect, or another doubt; inactive = no such curve, though single readings can be large or run the other way
Target sequence (P15428 whole entry, looked up): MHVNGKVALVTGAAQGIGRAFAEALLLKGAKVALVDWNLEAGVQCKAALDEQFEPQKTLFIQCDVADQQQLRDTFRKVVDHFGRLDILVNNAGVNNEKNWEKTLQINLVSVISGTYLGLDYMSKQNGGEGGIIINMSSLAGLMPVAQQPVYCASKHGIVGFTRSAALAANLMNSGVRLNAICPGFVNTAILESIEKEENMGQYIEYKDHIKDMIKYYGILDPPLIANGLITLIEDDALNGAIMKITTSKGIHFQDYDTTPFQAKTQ
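20 nM HPGD preincubated 15 min at room temperature with compound in 50 mM Tris-HCl pH 8, 0.01% Tween 20. Started with 1 mM NAD+ and 30 uM prostaglandin E2; NADH fluorescence (360/450 nm) read 5 times over 30-s intervals, last minus first.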
NPSR antag: blocks cAMP signaling of the human neuropeptide S receptor; CHO-NPSR cells, cAMP TR-FRET, antagonist mode; Q6W5P4; Potency, µM (doses to about 38.3 µM), usual class: inhibitors; actives 1% (n = 220,000); AID 1461; also: nearly all actives have a fitted effect of over 50% in size
ALDH1A1 block: blocks purified human ALDH1A1 activity. Purified ALDH1A1, NADH fluorescence, propionaldehyde substrate. Potency, µM (titrated, usually from 75.3 µM), actives largely listed as inhibitors. actives 7.3% (n = 220,000); active = well fitted inhibition curve with a large enough effect, not every such curve was filed as active; inconclusive = small, poorly fitted or top-dose-only effect, or another doubt; inactive = no such curve, though single readings can be large or run the other way
Of the large screens only hits and unclear results are named; the others gave an inactive call. Unless noted, calls follow the shape of the dose curve; as a rule, active = well fitted curve in the direction sought with a large enough effect; inconclusive = small, poorly fitted or top-dose-only effect, or another doubt; inactive = no such curve, though single readings can be large; an effect the other way counts as inactive or inconclusive.

CC1=C(C(=O)N2CCOCC2)C(c2ccc(-c3ccccc3)cc2)NC(=S)N1 (stereo unspecified)	ALDH1A1 block inconclusive (no result: 12-hLO inh, IMPase cell inh, HPGD block)
O=C(CSc1nnc2c(n1)[nH]c1ccccc12)NCc1ccco1	ALDH1A1 block inconclusive (no result: 12-hLO inh, IMPase cell inh, HPGD block)
Cc1nc(C)c(C(=O)Nc2ccccc2-c2ccccc2)o1	none (no result: IMPase Li inh, HPGD block)
c1ccc2c(c1)nnn2Cc1nnc2sc(-c3ccc4c(c3)OCCO4)nn12	IMPase Li inh inconclusive, HPGD block inconclusive, ALDH1A1 block inconclusive
Clc1ccccc1-c1nccc(NCc2cccs2)n1	ALDH1A1 block 14µM (no result: 12-hLO inh, IMPase cell inh, HPGD block, NPSR antag)
OC(CNc1nc2ccccc2s1)c1ccccc1 (stereo unspecified)	HPGD block 10µM
O=C(CSc1nc2ccccc2o1)N1CCCC1	HPGD block 25µM
O=C(C[n+]1cc(Br)cc(Br)c1)c1cccc([N+](=O)[O-])c1	ALDH1A1 block 3.98µM (no result: 12-hLO inh, IMPase cell inh, HPGD block)
Cc1cc(C)c[n+](CC(=O)c2ccc(NC(=O)c3ccccc3)cc2)c1	none (no result: 12-hLO inh, IMPase cell inh, HPGD block)
COc1ccc(-c2nc3c(n2O)CCc2c-3no[n+]2[O-])cc1	none (no result: 12-hLO inh, IMPase Li inh, IMPase cell inh, HPGD block, ALDH1A1 block)
Cn1c(C(=O)O)c(CC(=O)Nc2ccccc2F)c2ccccc21	none
O=C(COc1ccccc1Br)c1ccc(O)cc1O	none
O=C(CCN1C(=O)C2C3C=CC(C3)C2C1=O)N1CCN(c2cccc(Cl)c2)CC1 (stereo unspecified)	ALDH1A1 block 7.94µM
CCCC(CCC)=NNC(=O)CN(Cc1ccccc1)S(=O)(=O)c1ccccc1	ALDH1A1 block 8.9µM (no result: IMPase cell inh)
CCc1cc2c(=O)n(Cc3ccco3)c(SCC(=O)NC3CCS(=O)(=O)C3)nc2s1 (stereo unspecified)	ALDH1A1 block 10µM (no result: 12-hLO inh, IMPase cell inh, HPGD block)
COc1ccc(NC(=O)Cn2nc([N+](=O)[O-])c(Cl)c2C)cc1OC	none (no result: 12-hLO inh, IMPase Li inh, IMPase cell inh, HPGD block, ALDH1A1 block)
CCOC(=O)c1sc2nc(NC(=O)COc3ccccc3)sc2c1C	IMPase Li inh 13µM, HPGD block inconclusive, ALDH1A1 block inconclusive
N#CC1=C(N)SC(N)=C(C#N)C1c1ccoc1	IMPase Li inh inconclusive, IMPase cell inh inconclusive, HPGD block 28.2µM, ALDH1A1 block 20µM
Cc1ccc(N=Nc2c(O)c3ccccc3[nH]c2=O)c(S(=O)(=O)N(C)C)c1	ALDH1A1 block 14µM (no result: IMPase cell inh)
CSc1nc2ccc(NS(=O)(=O)c3cccc(Cl)c3Cl)cc2s1	HPGD block 16µM, ALDH1A1 block inconclusive
O=Cc1cccn1Cc1ccc(Cl)cc1Cl	none
C=C(C)C1CCC(C)=C1CC(C)(C)/C=N\n1cnnc1 (stereo unspecified)	ALDH1A1 block 22µM
COC(=O)C1=CN(c2ccc(OC)cc2)C=C(C(=O)OC)C1c1ccc(C)c([N+](=O)[O-])c1	none (no result: IMPase cell inh)
CC(C)=C(NC(=O)c1ccccc1)C(=O)N/N=C/c1ccc(O)cc1	ALDH1A1 block inconclusive (no result: IMPase cell inh)
CCOC(=O)N1CCN(c2c(NCc3ccccn3)c(=O)c2=O)CC1	ALDH1A1 block inconclusive
O=C(CCc1nc(-c2ccccc2F)no1)NC1CCCCCC1	HPGD block 28µM
CC1CCCN(C(=O)C2CCN(CC(C)c3ccccc3)CC2)C1 (stereo unspecified)	HPGD block 22µM, ALDH1A1 block inconclusive
CC(=O)Nc1ccc(NC(=O)CSc2ccc(-c3ccco3)nn2)cc1	ALDH1A1 block 7.1µM (no result: 12-hLO inh, IMPase cell inh, HPGD block)
Cc1ccccc1-n1c(C)nnc1SCC(=O)NCC1CCCO1 (stereo unspecified)	none
O=C(CSc1nnc(-c2ccc(C(F)(F)F)cn2)o1)Nc1ccccc1Cl	none (no result: 12-hLO inh, IMPase Li inh, IMPase cell inh, HPGD block)
O=C(CSc1nc2ccccc2[nH]1)NCCCn1ccnc1	NPSR antag inconclusive
COc1ccc(C(=O)NNc2ccccc2)cc1	ALDH1A1 block 28.2µM (no result: IMPase cell inh)
CC(C)NC(=O)N1CCC2(CC1)CCN(S(=O)(=O)c1ccccc1)CC2	none (no result: IMPase cell inh, NPSR antag)
COc1ccc(/C=N/NS(=O)(=O)c2ccc(F)cc2)cc1COc1cc(F)ccc1[N+](=O)[O-]	ALDH1A1 block 35µM (no result: 12-hLO inh, IMPase cell inh, HPGD block)
O=C(NC(=S)N1CCN(Cc2ccccc2)CC1)c1ccco1	ALDH1A1 block inconclusive (no result: 12-hLO inh, IMPase cell inh, HPGD block)
CN(C)c1ccc(S(=O)(=O)NCC(=O)OCC(=O)Nc2cccc(Cl)c2)cc1[N+](=O)[O-]	ALDH1A1 block 7.9µM (no result: IMPase cell inh)
